Source: PubChem (several laboratories)
Shown are actives, neighbours in structure and some others; about 0.79% of the full set was active somewhere.
E coli growth-1: E. coli V3065 growth inhibition, primary screen, counter-screen for AddAB inhibitor project, absorbance, OD600 | 18 h | inhibition, % at 11.9 µM | 330,000 compounds, 0.27% hits;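 active = inhibition above the campaign's mean inhibition across all tested compounds plus 3 SD, cut at about 9.9% in these data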;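 also: uninfected addAB+ strain grown without phage in ampicillin broth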
AddAB inh: growth inhibition of E. coli expressing H. pylori AddAB, primary screen, AddAB inhibitor project, absorbance; inhibition, % at 11.9 µM; 330,000 compounds, 0.29% hits; AID 435030, 2010; in the data active = inhibition above about 12%
Tat transport: E. coli Tat export inhibitors, primary screen, MC4100, TorA-mCherry reporter, fluorescence, single point; AID 488895, 2010; inhibition, % at 10 µM; 340,000 compounds, 0.036% hits;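 active = mean replicate inhibition at least 50% and at least half of replicates individually reaching 50%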;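 also: exported cargo escapes ClpAP degradation while cytoplasmic cargo is degraded and loses fluorescence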
E coli growth-2: E. coli growth inhibition, primary screen, OD600. Escherichia coli growth, 23 h; active compounds read low. OD600 absorbance (concentration not given with the values). 330,000 compounds, 0.21% hits;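 active = OD600 absorbance below the run mean of sample wells minus 3.6 SD, in any replicate, cut at about 0.56 in these data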
phage Ecoli inh: growth loss of phage-infected E. coli, primary screen, RecBCD inhibitor project, absorbance, with phage, HTS | inhibition, % at 11.9 µM | 360,000 compounds, 0.26% hits; in the data active = inhibition above about 11%
AI-2 QS modul: Vibrio harveyi AI-2 quorum sensing modulators, primary screen, JMH597 strain, luminescence/OD600 ratio; Vibrio harveyi JMH597 AI-2 luminescence/OD600 ratio, 9 h; active compounds read low; strain lacks LuxN and CqsS sensors; 0 = neutral-control median; activity change, % at 7.5 µM; 300,000 compounds, 0.4% hits; in the data active = activity change below about -75%, passing the limit was not always enough;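 also: luminescence divided by OD600 gain over 9 h not by final OD600 alone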
Hits are given with their value; - = inactive; . = no result given.

SMILES	E coli growth-1	AddAB inh	Tat transport	E coli growth-2	phage Ecoli inh	AI-2 QS modul
Cc1cc(NC(=O)Nc2ccc(Cl)c(Cl)c2)no1	-	-	-	-	-	-
CSc1nc(N)nc2c1ncn2CC(=O)NCC(c1ccccc1)c1ccccc1	-	-	-	-	-	.
CC(C)(C)c1n[nH]c(=S)n(/N=C/c2cccs2)c1=O	-	-	-	.	-	-77
CCC1SC(=NN=Cc2ccco2)N(Cc2ccccc2)C1=O (configuration not stated)	.	.	.	-	.	.
Cc1ncc(CO)c(CNc2ccc(Oc3ccccc3)cc2)c1O	.	.	-	-	-	-87
Cc1ccc2c(c1)n([O-])c1c([n+]2=O)CCCC1	-	-	-	-	-	-
CC(=NO)c1c(O)cc(-c2ccccc2)n(-c2ccccc2)c1=O	.	.	.	-	.	.
CCn1cc(C(=O)O)c(=O)c2cnc(N3CCN(C(=S)NC(=O)c4ccccc4)CC3)nc21	-	-	-	0.41	-	-
CCOc1ccc2nc(N=Cc3nc(-c4ccccc4)oc3O)sc2c1	.	.	.	-	.	.
COc1ccc(C=C(C#N)C(=O)Nc2ccc(C)cc2C)cc1C(=O)O	.	.	.	-	.	.
Cc1ccnc(-n2c(C)cc(C=NNC(=O)COc3cccc4cccnc34)c2C)c1	.	.	.	-	.	.
O=C(Cc1ccccc1)NN=Cc1ccccc1OCc1ccc(Cl)cc1	.	.	.	-	.	.
Cc1c(NC(=O)COc2ccc3ccccc3c2)c(=O)n(-c2ccccc2)n1C	-	-	.	0.52	-	-
Cc1cccc(NC(=O)CCc2ccccc2)c1	-	-	-	-	-	-85
O=C(Nc1ccc(Cl)c(Cl)c1)Nc1ccccc1O	-	-	-	0.46	-	.
CCCCN1CCC2C=CCC(C(=O)Nc3ccc(Cl)c(C(F)(F)F)c3)C2C1=O (configuration not stated)	.	.	.	-	.	.
Cc1ccc(S(=O)(=O)NN=Cc2ccc([N+](=O)[O-])o2)cc1	.	.	.	0.47	.	.
O=C(NC(c1ccccc1)c1c(O)ccc2ccccc12)c1ccccc1Cl (configuration not stated)	-	-	-	-	-	-
O=C(NNc1nc2ccc(F)cc2s1)c1cccc(F)c1	-	-	-	-	-	-119
CCOc1cccc(/C=N/NC(=S)Nc2ccccc2[N+](=O)[O-])c1O	-	-	-	.	11	-
Cc1cc(Cl)n2c(nc3cc(F)c(F)cc32)c1C#N	.	.	-	-	-	-96
CC(=O)Nc1ccc(S(=O)(=O)N2CCN(c3cc(C(F)(F)F)ccn3)CC2)cc1	-	-	-	0.11	-	-
Cc1ccc(C(=O)c2coc3cc([N+](=O)[O-])c(O)c([N+](=O)[O-])c23)cc1	-	-	-	-	-	-90
Oc1ccc(C[C@@H]2CNCCN2CCc2cc(C(F)(F)F)cc(C(F)(F)F)c2)cc1	-	-	-	.	-	-
COc1ccc(NC(=O)CCCCCn2nnc3ccccc3c2=O)cc1OC	-	-	-	-	-	-
SMILES	E coli growth-1	AddAB inh	Tat transport	E coli growth-2	phage Ecoli inh	AI-2 QS modul
O=C1NCCOc2ccccc21	.	.	.	.	-	.
CC1Oc2ccccc2C=C1/C=N/Nc1ccc(C(=O)O)cc1 (configuration not stated)	-	-	-	.	-	-92
CC(C)(C)c1nn2cnnc2n(N=Cc2ccccc2)c1=O	.	.	.	-	.	.
COc1ccc(/C=N/NS(=O)(=O)c2ccc(C)cc2)cc1	-	-	-	.	-	-83
O=C(NNc1nc2ccccc2s1)c1ccc(F)cc1	-	-	-	-	-	-77
Cc1cc(NC(=O)CCSc2ccccc2)ccc1Br	-	-	-	-	-	-87
COc1ccc(-c2nnc(SCc3cccc(C#N)c3)o2)cc1	-	-	-	-	-	-
Cc1cc(C)c(S(=O)(=O)NN=Cc2ccc([N+](=O)[O-])o2)c(C)c1	.	.	.	0.51	.	.
COc1ccc(-c2nnc(SCc3ccccc3F)o2)cc1	-	-	-	-	-	-
O=C(Nc1ccc(Cl)c(Cl)c1)Nc1ccon1	-	-	-	0.54	-	-
CC(=NNS(=O)(=O)c1cc(C)ccc1C)c1ccc2c(c1)OCO2	.	.	.	-	.	.
Oc1c(C=NCc2ccccc2)sc2ccccc12	-	-	-	-	-	-92
Cc1ccc(NC(=S)NCc2cccnc2)cc1	-	-	-	-	-	-
CNC(=O)COc1ncnc2sccc12	.	.	-	-	-	.
Cc1onc(-c2c(Cl)cccc2Cl)c1C(=O)ON=C(C#N)c1c(Cl)cccc1Cl	.	.	.	-	.	.
CCn1c(CCn2c3ccccc3c3ccccc32)n[nH]c1=S	-	-	50	-	-	-
O=C(O)CNC(=O)CC1S/C(=N/N=Cc2ccccc2O)NC1=O (configuration not stated)	.	.	.	-	.	.
CC1(C(=O)N2CC3(CC(c4ccccc4)=NO3)CC2C(=O)NCC(N)=O)CC1 (configuration not stated)	.	.	.	-	.	.
COc1cccc2sc(Nc3nnc(-c4cccs4)o3)nc12	-	-	-	-	-	-165
CCc1nnc(NN=Cc2ccc(N3CCC(C)CC3)c([N+](=O)[O-])c2)n1N	.	.	.	-	.	.
O=C(N/N=C/c1ccc(Br)s1)c1c[nH]c2ccccc12	-	-	-	.	-	-77
O=C(Nc1cccnc1)Nc1ccc(F)c(Cl)c1	-	-	-	0.54	-	-
O=C(NN=CC1CC2C=CC1C2)c1ccccc1O (configuration not stated)	.	.	.	-	.	.
COc1cc(C=NNC(=O)Cc2nnc(NC(=O)c3ccccc3)s2)ccc1O	.	.	.	-	.	.
Cc1nc(N)c(Cc2ccc(Cl)cc2Cl)c(N)n1	-	-	-	0.48	-	-
SMILES	E coli growth-1	AddAB inh	Tat transport	E coli growth-2	phage Ecoli inh	AI-2 QS modul
Cc1ccc(Cl)cc1NC(=O)CC(O)(C(F)(F)F)C(F)(F)F	11	-	-	-	-	-
FC(F)(F)c1cc(CCN2CCNCC2CC2CCCCC2)cc(C(F)(F)F)c1 (configuration not stated)	.	.	.	0.46	.	.
Cc1ccc(C(=O)Cn2nnc(-c3ccccc3)n2)cc1	-	-	-	-	-	-92
O=C(NCc1nc2ccccc2[nH]1)C1=CC(c2ccc(Br)cc2)CC(OCc2ccc(CO)cc2)O1 (configuration not stated)	.	.	.	-	.	.
C=CCC(CC(=O)NC(CO)Cc1ccccc1)C(=O)NC(C)COC(=O)C(CC=C)CC(=O)OC(C)(C)C (configuration not stated)	.	.	.	-	.	.
c1ccc(CCCc2nc(-c3cccnc3)no2)cc1	-	-	-	-	-	-
COc1ccc(CC(=O)OCC(=O)Nc2cccc(Br)c2)cc1	-	-	-	-	-	-76
Cc1c(NC(=O)COc2cccc(F)c2)c(=O)n(-c2ccccc2)n1C	-	-	-	-	-	.
Cc1ccc(S(=O)(=O)NN=Cc2ccc([N+](=O)[O-])o2)cc1C	.	.	.	0.48	.	.
Cn1nc(-c2ccccn2)nc2c(=O)n(C)c(=O)nc1-2	-	-	-	-	-	-92
